Reference: PubChem BioAssay (NCI)
About 83,000 compounds went through this panel and 20% of them were active in at least one assay; those are over-represented in the sample as a whole.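 Growth was measured after 48 h exposure to one concentration of compound in 96-well plates. Values under 10 count as active.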 Values without a mark were called inactive. Active and inactive are the calls of the source.

Each compound was assayed on UACC-62 melanoma (assay: NCI-60 one-dose screen, 48 h (100 = growth as untreated, 0 = no growth, -100 = all killed)). Settings: 10 µM unless noted.

SMILES | growth
NCCCOc1cc2ccccc2cc1C(=O)Nc1ccc(Cl)cc1OC(=O)c1cc2ccccc2cc1OCCCN | -71.1% (active)
CCCCCCCCCCCCCCCCNC(=S)N/N=C/c1ccc(O)cc1O | 56.5%
CC1(C)N=C(N)N=C(N)N1c1cccc(CCCCOc2ccccc2)c1 | 20.8%
CCCC(C)c1cc(Cc2cc(Cl)cc(Cl)c2O)c(O)c(Cc2cc(Cl)cc(Cl)c2O)c1 (stereo not given) | -5.72% (active)
Oc1ccc(Br)cc1/C=N/NC(=S)NC12CC3CC(CC(C3)C1)C2 | 30.1%
Cc1ccc([C@@H]2C[C@H](O)Cc3ccccc3N2)s1 | 117%
Cc1c(Cc2ccccc2)c(=O)oc2c(C)c(OCC(=O)n3nc(C#N)cc3N)ccc12 | 99.1%
N#CCc1ncc(-c2ccc(C(F)(F)F)cc2)c(NC2CCCCCC2)n1 | 42.1% [100 µM]
CCC1(CC)C(OC)NC(Br)=C(C#N)C1(C#N)C(N)=O (stereo not given) | 99.5%
CC1(C)Oc2cc3oc(=O)ccc3cc2C[C@@H]1OCCOS(=O)(=O)c1ccc(C#N)cc1 | 87.1%
CC(C)CCCCCOC(=O)c1ccccc1SSc1ccccc1C(=O)OCCCCCC(C)C | 96.2%
C=C(NC(=O)[C@H](C(C)C)N(C)c1cccc2[nH]ccc12)C(=O)OC | 90.5%
O=C(NC1CCN(Cc2ccccc2)CC1)c1cc(-c2cccnc2)nc2ccc(Cl)cc12 | 8.77% (active)
Cc1c(CN(C)C)cc(C(C)C)cc1C(C)C | 106%
Nc1ccc(S(=O)(=O)c2ccc(NO)cc2)cc1 | 115%
CCOC(=O)C1=C(C(F)(F)F)NC(=S)NC1CN1C(=O)c2ccccc2C1=O (stereo not given) | 101%
CC(=O)NCCN | 102%
COc1ccc(Cn2cc3c(c2)-c2oncc2CC3)cc1OC | 40.6%
Cc1ccc(C(=O)Nc2ccc(CN3CCN(C)CC3)c(C(F)(F)F)c2)cc1C#Cc1cncc2ncccc12 | -84.8% (active)
Cc1nc2c(nnn2-c2ccccc2)c2nc(-c3ccc(Cl)cc3)oc(=O)c12 | 98.4%

SMILES | growth
CC(=O)Nc1nc(C)c(C(=O)N/N=C/c2cccs2)s1 | 80.1%
CCCC(CCC)Oc1ccc(CCCC2=C(O)c3ccccc3C(=O)C2=O)cc1 | 30.4%
COc1ccc(-c2cc(C#N)c(NNC(C)=O)[nH]2)cc1 | 103%
CCCCCCCCCCCCCCCCCC(=O)Nc1ccc(O)cc1 | 102%
COc1ccc2c(N)ncc(C#Cc3cc(C(=O)Nc4ccc(CN5CCN(C)CC5)c(C(F)(F)F)c4)cnc3C)c2c1 | 28.2%
COC(=O)C1CC(=O)N(C(=O)Nc2ccc(Cl)cc2Cl)C1 (stereo not given) | 97.2%
COC(=O)CC(=O)C(=O)OC | 108%
COc1ccc(C2=NN(C(=O)c3cc(-c4ccc(C)cc4)nc4ccccc34)C(c3cc(-c4ccccc4)nn3-c3ccccc3)C2)cc1 (stereo not given) | 83.5%
O=C(Nc1cccc(Cn2c(=O)[nH]c3ccc(Oc4ncccn4)cc3c2=O)c1)c1ccc(Cl)cc1 | 53.9%
CC(=O)Nc1ccc(CC#N)cc1Br | 99.6%
CC1=C[C@@H]2c3c(c(O)c(O)c4oc5cc(O)cc(O)c5c(=O)c34)[C@@H](c3cc(O)c(O)c4oc5cc(O)cc(O)c5c(=O)c34)[C@@H]2C(C)(C)C1 | -61.5% (active)
Brc1c(-c2ccncc2)nc2n1CCS2 | 84.4%
CC(C)(C)c1ccc(OCCOC(=O)CBr)cc1 | 93.6%
NC(N)=Nc1ccc(/C=C2\C=Cc3ccccc32)cc1 | 69%
O=C(Cc1ccccc1[N+](=O)[O-])c1ccc2c(c1)OCO2 | 88.8%
N#Cc1c(N)nc(Nc2nc3ccccc3[nH]2)nc1-c1ccc(Cl)cc1 | 113%
Oc1ccc(CN(Cc2ccc(C(F)(F)F)cc2)Cc2ccc(O)c3ncccc23)c2cccnc12 | -21.3% (active)
CCC(C)C1NC(=O)C(CC(C)C)NC(=O)C(C)NC(=O)C(C(C)C)NC(=O)C(CCCCN)NC(=O)C(CC(C)C)NC(=O)C(C(C)C)NC(=O)[C@H](C)NC(=O)C(C(C)CC)NC(=O)C(CCCN=C(N)N)NC(=O)C(CCCCN)NC(=O)C(CCCN=C(N)N)NC(=O)C(CCCCN)NC(=O)C([C@H](C)CC)NC(=O)C(CCCCN)NC1=O (stereo not given in full) | 21.3%
COC(=O)c1ccc(C(=Nc2ccc(N(C)C(=O)CN3CCN(C)CC3)cc2)c2c(O)[nH]c3ccc(C(=O)OC)cc23)cc1 | 42.7%
O=C(C(=O)N1CCOCC1)c1ccc(O[C@H]2O[C@H](CO)[C@@H](O)[C@H](O)[C@@H]2O)cc1 | 97.1%
